# High-throughput results deposited in PubChem BioAssay by several laboratories.
# SMARCA2 act = increases SMARCA2 function in MMTV reporter cells; MG213 cells, MMTV-luciferase reporter, dexamethasone, overnight; activation, % at 9.1 µM; 370,000 tested, 1% active; in the data active means activation above about 7.8%;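 further: 0% = vehicle wells and 100% = reference activator wells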
# MIN6 prolif = inducers of beta-cell replication in MIN6 cells; proliferation, % at 10 µM; 330,000 tested, 0.29% active; AID 2380; MIN6 cells proliferation, ATPlite luminescence, 48 h; cells starved in 0.2% serum; 100% = growth in 10% serum;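 active means compounds whose signal lies at least 3.5 SD above the mean of all wells on their plate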;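 further: 0% = DMSO-treated cells in low-serum medium and 100% = 10% serum control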
# Exocytosis inh = lytic granule exocytosis inhibition. inhibition, % at 10 µM. 360,000 tested, 0.66% active. TALL-104 LAMP-1 surface exposure, flow cytometry; cells stimulated with thapsigargin and PMA;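 active means inhibition above about 55%, limit read from the data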
# GASC-1 inh = inhibitors of human GASC-1 (JMJD2C) demethylase; GST-JMJD2C(1-420) H3K9me3 demethylation, DELFIA europium; inhibition, % at 2.35 µM; 330,000 tested, 0.069% active;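 active means more than half of a compound's replicate wells show inhibition beyond 50%, single wells judged on their own value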;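 further: signal counts dimethyl H3K9 product captured on neutravidin plate; 0% = median of DMSO wells and 100% = 0.3 times that DMSO median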
# Target sequence (Q9H3R0 1-420 limits assumed): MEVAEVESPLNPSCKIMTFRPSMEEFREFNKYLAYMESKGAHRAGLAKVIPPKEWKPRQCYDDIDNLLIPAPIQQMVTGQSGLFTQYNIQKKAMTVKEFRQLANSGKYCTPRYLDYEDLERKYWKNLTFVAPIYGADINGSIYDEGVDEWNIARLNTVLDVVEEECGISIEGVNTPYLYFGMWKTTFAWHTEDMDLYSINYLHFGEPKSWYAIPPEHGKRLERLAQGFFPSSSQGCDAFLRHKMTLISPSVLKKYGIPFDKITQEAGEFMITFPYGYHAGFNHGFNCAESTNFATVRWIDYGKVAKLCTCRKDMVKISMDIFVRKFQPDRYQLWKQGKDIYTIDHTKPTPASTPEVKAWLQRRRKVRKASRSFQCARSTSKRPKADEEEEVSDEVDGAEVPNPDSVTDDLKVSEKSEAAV
# ALR inh = inhibitors of human sulfhydryl oxidase ALR; P55789; purified ALR, DTT oxidation, H2O2 HRP-luminol luminescence; inhibition, % (no concentration beside the values); 290,000 tested, 3.8% active; AID 485317;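 active means mean replicate inhibition above about 79%, with every replicate also reaching it, limit read from the data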
# Target sequence (P55789 whole entry, looked up): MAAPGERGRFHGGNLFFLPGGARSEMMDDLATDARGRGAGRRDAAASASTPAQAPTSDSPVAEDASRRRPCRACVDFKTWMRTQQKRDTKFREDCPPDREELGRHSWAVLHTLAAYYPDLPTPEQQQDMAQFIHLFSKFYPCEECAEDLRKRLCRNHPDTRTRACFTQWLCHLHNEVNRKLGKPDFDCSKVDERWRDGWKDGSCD
# PfM18AAP inh = PfM18AAP enzyme inhibition. recombinant PfM18AAP, H-Glu-NHMec fluorogenic cleavage. inhibition, % at 7.35 µM. 290,000 tested, 1.2% active. AID 1822;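 active means inhibition above the campaign mean inhibition over all tested compounds plus 3 SD, cut at about 28% in these data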;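 further: 0% = plate median of test compound wells and 100% = 2 mM ZnCl2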
# SMARCA2 act conf = confirmation of SMARCA2 (BRM) function activators | shares compounds with SMARCA2 act | MG213 cells, MMTV-luciferase with dexamethasone, luminescence, overnight; MG213 cells expressing E1A, Rb sequestered; DMSO wells 0%, reference activator 100% | activation, % at 9.1 µM | 3,500 tested, 30% active | AID 652260;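 active means activation above its plate's cutoff, the mean activation of tested wells plus 3 SD, cut at about 7.9% in these data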
# GAL4-VP16 Luc = activates GAL4-VP16 luciferase, flagging SMARCA2 activator hits; HEK293 GAL4-VP16 pG5luc reporter, luciferase luminescence; scaled: DMSO wells 0%, SAHA wells 100%; activation, % at 9.1 µM; AID 686939; 3,500 tested, 41% active; shares compounds with SMARCA2 act;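 active means activation above the solvent-only control well mean plus 3 SD, averaged across control plates, cut at about 5.2% in these data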
# * marks the source's active call; other numbers are inactive results; nt = no result shown; ! = not active in a repeat. In the library only some 5.4% were active in any assay of this set; here they are far more common.
SMILES,SMARCA2 act,MIN6 prolif,Exocytosis inh,GASC-1 inh,ALR inh,PfM18AAP inh,SMARCA2 act conf,GAL4-VP16 Luc
COC(=O)[C@]12C[C@H](CC(=O)N3CCCCC3)C(=O)N(Cc3ccco3)C1=C[C@H](C(C)(C)C)O[C@@H]2C,1.8,nt,nt,nt,nt,nt,nt,nt
O=C(CNc1cccc(Cl)c1)c1ccc(Br)cc1,8.9*,-2.7,0.4,-0.5,3.2,11.5,9.8*,-0.6
CCN1CCN(Cc2ccc(NC(=O)c3cc(NC(=O)c4cnnc5ccccc45)cc(OC)c3)cc2C(F)(F)F)CC1,14.1*!,-8.4,3.5,10.1,-9.7,nt,8.7*,1.2
CCOc1ccc(C(=O)Nc2cc3c(cc2N2CCCC2)n(CC)c(=O)n3CC)cc1OCC,-2.8,1.3,0.5,7.4,51.6,19.0,nt,nt
Cc1ccc(C)c(S(=O)(=O)N2CCN(c3nc(CN4CCOCC4)nc4sc(C)c(C)c34)CC2)c1,9.1*,-6.5,1.4,-7.0,nt,nt,-0.4,-0.1
COC(=O)/C=C1\OCc2cccc(C)c21,-4.7,nt,-1.6,nt,nt,nt,nt,nt
CC1=[N+]([O-])C(C)(C)C(c2ccc(Br)cc2)=[N+]1[O-],12.4*,0.7,0.8,5.8,14.1,-2.1,0.8,0.4
Cc1ccc(NC(=O)c2sc3nc(C)cc(C)c3c2N)cc1,9.9*,-3.2,0.7,2.7,-3.7,10.9,6.8,15.2*
CC(C)CN1C(=O)[C@]2(CC(=O)N(C)C2c2ccccc2)c2cc(-n3cc(CCCC#N)nn3)ccc21 (stereo partly specified),-4.1,nt,nt,nt,nt,nt,nt,nt
Cc1cc(Br)ccc1OCC(=O)NNC(=O)Cc1ccccc1,8.9*,-2.1,-10.1,7.3,0.6,1.4,-0.8,0.9
COc1cc2cnc(-c3ccsc3)cc2cc1OC,3.4,-0.5,2.5,nt,-1.3,nt,nt,nt
N#CCC(=O)Nc1ccc(C(=O)OCC(=O)Nc2cccc3ccccc23)cc1,-3.4,nt,0.1,nt,nt,nt,nt,nt
COc1ccc(/C=C/C(=O)Nc2cc(S(=O)(=O)N3CCCCC3)ccc2N2CCCCC2)cc1OC,-0.7,-0.2,-6.2,-3.8,-18.5,5.0,nt,nt
COC(=O)[C@]12CCCCC=C1N(Cc1ccc(OC)cc1)C(=O)[C@@H]2CC(=O)N1CCSCC1,-3.0,nt,nt,nt,nt,nt,nt,nt
COc1ccc(-c2nn(-c3ccccc3)cc2/C=N/NC(=O)c2ccc3c(c2)OCO3)cc1,nt,-2.2,nt,-1.1,-6.9,5.7,nt,nt
Cc1ccc(CSc2nnc(-c3ccncc3)n2N)cc1,8.8*,-1.2,-2.7,6.9,-6.3,-3.5,-0.9,0.2
CC1CC(C)CN(CCOc2ccccc2-c2ccccc2)C1 (stereo unspecified),5.0,-5.2,0.6,-1.6,-57.1,6.9,nt,nt
Cc1cccc(NC(=O)CSCC(=O)Nc2ccccc2N2CCCCC2)c1,-0.6,-4.1,-2.2,-2.2,-9.5,nt,nt,nt
CC(=O)Nc1nc(=O)c2ccccc2s1,8.3*,-3.6,0.9,6.2,13.5,30.4*,1.0,2.1
COc1ccc(-c2cn3cc(C(F)(F)F)cc(Cl)c3n2)cc1,12.2*,-4.0,1.1,0.3,43.5,6.5,5.4,10.6*
Cc1ccc(C(=O)CCC(=O)OCC(=O)NNC(=O)c2ccc([N+](=O)[O-])cc2)cc1,9.3*,2.4,-2.1,6.0,-8.3,nt,-0.1,0.6
CC(=O)N1[C@H](Cc2ccccc2)C=C[C@]1(C)C(=O)NCc1ccc(C)o1,nt,1.0,7.5,-2.3,-5.7,0.8,nt,nt
CC(C)(C)C(=O)OC12CCCN(C1)/C(=C/c1cccnc1)C2 (stereo unspecified),-4.5,nt,nt,nt,nt,nt,nt,nt
CCNc1ccc2noc3c2c1C(=O)c1ccccc1-3,3.0,-2.4,-1.1,36.6,-1.8,15.2,nt,nt
CC(C)C[C@@H]1COc2cccc(N3CCCCC3)c2S(=O)(=O)N1,-1.4,nt,nt,nt,nt,nt,nt,nt
SMILES,SMARCA2 act,MIN6 prolif,Exocytosis inh,GASC-1 inh,ALR inh,PfM18AAP inh,SMARCA2 act conf,GAL4-VP16 Luc
CC(C)(C)NC(=O)Cn1nc(C(F)(F)F)c2c1CCCC2,-0.9,-0.6,-0.8,-2.7,0.6,-1.8,nt,nt
c1cc(C2CCCCC2)ccc1Oc1nc(N2CCOCC2)nc(N2CCOCC2)n1,-3.3,-3.9,0.7,1.4,-1.8,-3.6,nt,nt
CCOc1ccc(CNC(=O)CN2C(=O)CSc3ccc(S(=O)(=O)N4CCOCC4)cc32)cc1OC,8.8*,0.2,1.5,18.9,-2.3,-2.7,-5.5,-0.5
Cn1c(=O)c2cc(S(=O)(=O)NC(C(=O)Nc3cccnc3)c3ccccc3)ccc2n(C)c1=O (stereo unspecified),10.1*,0.3,-1.2,nt,0.2,-0.9,-0.3,-1.8
Cn1ccc2cc(OCc3ccccc3)ccc21,3.9,nt,-12.9,nt,nt,nt,nt,nt
COc1cccc(C(=O)Nc2ccc(NC(=O)c3ccco3)nc2)c1,9.7*,0.2,1.8,6.5,-10.5,-5.4,11.7*,12.2*
Cn1c(SCc2cccc(F)c2)nnc1-c1ccccn1,9.9*,-2.8,-1.6,6.1,-5.2,-0.1,6.9,6.3*
COc1ccc(OCC(=O)NC(=S)Nc2ccccc2F)cc1,9.8*,-2.0,-10.4,-9.4,-1.5,6.1,2.4,0.7
O=c1[nH]c(CSc2nc3ccccc3s2)nc2ccccc12,8.4*,-2.2,-4.1,-0.5,-128.9,-8.5,3.2,4.2
COc1ccc(-n2nc3cc(N)c(Br)cc3n2)cc1,3.2,-3.6,16.4,37.8,-23.8,7.3,nt,nt
Cc1ccccc1-c1cc2nc(NCc3ccncc3)n(C)c(=O)c2s1,11.3*,nt,-2.5,nt,nt,nt,3.3,2.8
Cc1ccc(-c2nn(-c3ccc(F)cc3)cc2C(=O)N2CCN(C3CCS(=O)(=O)C3)CC2)cc1 (stereo unspecified),9.5*,5.2,-5.6,4.4,-2.0,nt,4.3,1.9
Cn1c(NCCc2ccncc2)nc2cc(-c3cccc(C(F)(F)F)c3)sc2c1=O,3.1,nt,-0.5,nt,nt,nt,nt,nt
C=C(C)C(=O)OC1(C(F)(F)F)Oc2cc(C)ccc2NC1=O (stereo unspecified),21.0*,-5.6,16.9,-28.8,97.7*,-3.2,-4.9,4.8
CC(C)(C)N(Cc1cn(Cc2ccccc2)nn1)S(=O)(=O)c1ccccc1Br,3.0,nt,nt,nt,nt,nt,nt,nt
O=C(NCc1cccc(F)c1)c1[nH]c(C(F)(F)F)nc1-c1ccccc1,2.0,nt,2.3,nt,nt,nt,nt,nt
Cc1ccc2occ(/C=N/NC(N)=S)c(=O)c2c1,1.7,-0.6,2.5,-7.0,-22.7,10.6,nt,nt
Cc1cc(Oc2cccnc2)ccc1NC(=O)Cc1cn(C)c2ccccc12,-0.9,nt,nt,nt,nt,nt,nt,nt
CN(C)CCN1C(=O)c2cccc3cc([N+](=O)[O-])cc(c23)C1=O,15.3*,nt,-5.7,nt,nt,nt,10.7*,7.2*
